# Screening results from PubChem BioAssay.
# Sampled rows, rich in hits. Any-hit rate of the full collection: about 3%.
# PLK1 PBD inh: blocks phosphopeptide binding to human PLK1 polo-box domain. 360,000 compounds, 2.8% hits. Plk1 PBD binding of FITC phosphopeptide, fluorescence polarization. P53350. Potency, µM, for the others: max response, negative = inhibition, most hits filed as inhibitors; note: series mostly up to about 57 µM; nearly all actives have a fitted effect of over 65% in size
# VDR inhibitor: blocks the human vitamin D receptor. P11473. VDR-SRC2-3 peptide fluorescence polarization, 2 h. Potency, µM, for inactives: max response, negative = inhibition, most hits filed as inhibitors. 400,000 compounds, 0.93% hits. AID 504847
# Target sequence (P11473 whole entry, looked up): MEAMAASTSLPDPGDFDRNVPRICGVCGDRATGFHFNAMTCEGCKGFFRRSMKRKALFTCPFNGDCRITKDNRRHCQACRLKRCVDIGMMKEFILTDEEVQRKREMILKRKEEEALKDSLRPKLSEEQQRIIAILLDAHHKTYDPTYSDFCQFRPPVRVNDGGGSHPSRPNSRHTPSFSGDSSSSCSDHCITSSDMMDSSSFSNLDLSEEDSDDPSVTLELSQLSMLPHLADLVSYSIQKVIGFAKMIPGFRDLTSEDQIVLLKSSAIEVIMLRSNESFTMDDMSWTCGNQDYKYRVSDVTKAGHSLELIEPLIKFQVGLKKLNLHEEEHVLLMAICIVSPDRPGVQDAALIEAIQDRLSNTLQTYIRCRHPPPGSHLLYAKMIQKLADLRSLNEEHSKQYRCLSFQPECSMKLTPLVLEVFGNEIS
#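 After 23 nl compound addition and a short centrifugation, plates sat for 2 hours at ambient temperature; polarization of fluorescence then indicated loss of VDR binding to peptide SRC2-3.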
# GCN5L2 inh: GCN5L2 (KAT2A) acetyltransferase inhibition. Q92830. Potency, µM (series often up to 58.9 µM), inactives show top-dose activity change, negative = inhibition, most hits filed as inhibitors. 390,000 compounds, 0.21% hits. AID 504327. GCN5L2 HAT assay, ThioGlo1 CoA-SH fluorescence
#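 Enzyme at 20nM final was mixed with library compounds for 15 min at room temperature. Peptide H3(1-25) at 75uM, acetyl-CoA at 70uM and ThioGlo1 at 50uM were then added. Plates were read immediately and after 20 min (Ex340nm/Em540nm).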
# ALOX12 inh: inhibitors of human 12S-lipoxygenase ALOX12. purified 12hLO, xylenol orange hydroperoxide absorbance. Potency, µM (highest dose often 108 µM), without a hit: at the highest dose activity change, negative = inhibition, most hits filed as inhibitors. 580,000 compounds, 1.1% hits. AID 1671190
#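 Purified human 12hLO at 150 nM in 25 mM Hepes, 0.01% Triton X-100, pH 7.0, preincubated 15 min at room temperature with compound. Reaction started with 40 uM arachidonic acid, 30 min at room temperature. Hydroperoxide measured by Fe-xylenol orange, 573/405 nm absorbance ratio.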
# Starred values were filed as active, the others as inactive; u = inconclusive; x = no result given; [ ] = another dose, or the depositor's remark. Calls come from the whole dose curve; as a rule, active = well fitted curve in the direction sought with a large enough effect; inconclusive = small, poorly fitted or top-dose-only effect, or another doubt; inactive = no such curve, though single readings can be large; an effect the other way counts as inactive or inconclusive. % is set by controls: 0 for no effect and ±100 for the full control effect; potency is the fitted concentration of half-maximal effect.
SMILES,PLK1 PBD inh,VDR inhibitor,GCN5L2 inh,ALOX12 inh
CCOc1ccc(N(CC)C(=O)COc2cc(=O)n(CC)c3ccccc23)cc1,26.7µM*,-23.1%,1.9%,-12.5%
COCCNC(=O)CC(c1ccc(Cl)cc1)c1c[nH]c2ccc([N+](=O)[O-])cc12 (stereo not drawn),x,x,x,7.08µM*
Cc1oc2c(c1C(=O)NC1CCCC1)CN(Cc1ccc(F)cc1)CC2,x,x,x,12.6µM*
O=C(COC(=O)C1c2ccccc2Oc2ccccc21)NC1CCS(=O)(=O)C1 (stereo not drawn),11.9µM*,u,-15.2%,-47.5%
O=c1cc(Br)c(O)c(Br)cc1Br,21.2µM*,u,x,u
CCCn1nc(C(=O)NC(c2ccccc2)c2ccccc2)c2ccccc2c1=O,x,x,x,40.5%
Cc1ccccc1C(=O)NC1CCN(c2cc(-c3cccs3)[nH]n2)C1 (stereo not drawn),x,x,x,24.0%
CC[n+]1ccc(C[n+]2ccccc2)c2ccccc21,-16.4%,-20.6%,28.2µM*,u
C/C(=N\NC(=S)NCc1ccccc1)c1ccccc1F,-5.3%,-13.5%,-12.2%,35.5µM*
O=c1n(-c2ccc(F)cc2F)nc2n1CCN(Cc1cccc3ccccc13)C2,x,x,x,28.2µM*
CC(NC(=O)c1ccc2c(c1)CCCC2)c1ccc(F)cc1F (stereo not drawn),x,x,x,39.8µM*
COc1cc(/C=N/NC(=O)CCNC(=O)c2ccccc2Cl)ccc1O,-2.6%,8.4%,-7.3%,12.7%
COc1cc(N(C)C)ccc1C=c1c2ccccc2n2c1cc(-c1ccccc1)[n+]2C,u,79.4µM*,x,u
COc1ccccc1-c1nc(N(C)C)c2ccccc2n1,x,u,-7.9%,31.6µM*
O=C(c1ccccc1)N(CCCl)C(=O)N(CCCl)C(=O)c1ccccc1,-7.3%,x,x,10µM*
Cc1cc2nn(-c3ccc(Cl)cc3)nc2cc1N,-9.4%,-23.6%,-28.2%,7.08µM*
COc1ccc(Nc2nc3cc(-c4ccccc4C)sc3c(=O)n2C)cc1OC,-1.1%,x,x,35.5µM*
C#CCNC(=O)c1ccccc1NC(=O)c1nc(Cl)ccc1Cl,x,x,x,-1.7%
COc1cccc(NC(=O)Nc2ccc3snnc3c2)c1,x,10.5%,-9.2%,0.0%
Fc1cccc(-n2c(SCc3nc4ccccc4o3)nnc2N2CCOCC2)c1,x,x,x,-2.4%
COc1ccc2[nH]cc(C3C(NC(=O)c4ccccc4)=C(C)Nc4ncnn43)c2c1 (stereo not drawn),x,x,x,13.8%
Oc1ccc(Nc2nc(-c3ccc(O)cc3)cs2)cc1,-12.7%,-2.9%,-6.5%,u
COc1cccc(-c2ccc(=O)n(CC(=O)NCCc3ccc(OC)c(OC)c3)n2)c1,x,x,x,24.3%
Cc1ccc(C)c(NC(=S)NCCSc2ccc(Cl)cc2)c1,-0.6%,-5.0%,-4.4%,28.2µM*
CC(C)(O)CCc1c(-c2ccc(O)cc2O)oc2c3c(cc(O)c2c1=O)OC(C)(C)C=C3,8.4%,1.7%,x,44.7µM*
SMILES,PLK1 PBD inh,VDR inhibitor,GCN5L2 inh,ALOX12 inh
CCC(C)(C)c1ccc(OCC(O)CNCc2ccccc2)c(C(C)(C)CC)c1 (stereo not drawn),x,x,x,44.7µM*
COC(=O)c1c(NC(=O)/C=C/C(=O)O)sc(C)c1-c1ccc(C(C)C)cc1,37.7µM*,25.1µM*,0.0%,-1.5%
O=[N+]([O-])c1ccc(-c2cc(-c3ccc(Cl)cc3)n[nH]2)cc1,2.99µM*,u,-1.0%,-11.1%
O=C(Cc1n[nH]c(=O)c2ccccc12)NC1CCCc2c1[nH]c1ccccc21 (stereo not drawn),x,x,x,44.7µM*
O=S(=O)(O)NCCCO,x,x,x,6.4%
CCC1CCc2sc(C(=O)NC3CCCC3)cc2C1 (stereo not drawn),x,x,x,-2.8%
Cc1ccc2c(ccn2CCC(=O)Nc2nnc(C3CC3)s2)c1,x,x,x,-1.3%
Cc1nc2cc(F)cc(C(=O)NCCCN(C)C(C)C)c2nc1C,x,x,x,-8.8%
O=S(=O)(c1cccc(S(=O)(=O)N2CCC(Cc3ccccc3)CC2)c1)N1CCOCC1,26.7µM*,4.0%,-1.1%,0.0%
Cc1cc(Cl)ccc1C(=O)C1CCCN(C(=O)c2ccoc2)C1 (stereo not drawn),-0.4%,-2.1%,-2.5%,-3.5%
COc1ccccc1C1CC(c2cccs2)=Nc2ccccc2S1 (stereo not drawn),-17.8%,-20.1%,-5.2%,8.5%[57.4 µM]
O=C(Nc1ccc2c(c1)CCC2)c1cnc(Cl)c(Cl)c1,21.2µM*,3.2%,-13.2%,3.8%
COc1ccc(-c2[nH]ncc2CN(CC2CCC(=O)N2)C(C)C)cc1F (stereo not drawn),26.7µM*,u,13.0%,1.5%
CCOc1cc(C2C3=C(CC(C)(C)CC3=O)OC3=C2C(=O)CC(C)(C)C3)cc([N+](=O)[O-])c1O,33.6µM*,5.4%,1.1%,-8.1%
CN(CC(=O)Nc1cccc2ccccc12)C(=O)c1ccc(NS(=O)(=O)c2ccc(F)cc2)cc1,x,x,x,-1.6%
CN(C)S(=O)(=O)c1ccc(C(=O)Nc2cccnc2)cc1,-9.4%,19.6%,-14.8%,-0.2%
CC(NC(=O)c1nccnc1N)c1ccc(F)c(F)c1 (stereo not drawn),x,x,x,11.5%
Cc1ccc(NC(=O)Cn2c(=S)[nH]c3ccccc32)cc1,23.8µM*,-13.5%,-7.1%,u
Cc1ccc(-c2cc(C(=O)O)c3cc(Br)ccc3n2)cc1C,x,x,x,3.8%
CC(OC(=O)C1=NN(C)C(=O)CC1)C(=O)c1c[nH]c2ccccc12 (stereo not drawn),x,x,x,-4.0%
COc1ccc(NC(=S)NCCSc2ccc(C)cc2)c(OC)c1,-8.2%,-9.8%,x,35.5µM*
Cc1ccc2cc(CN(Cc3cccs3)C(=O)c3ccco3)c3nnnn3c2c1C,x,x,-2.9%,x
Cc1nc(-c2ccc(S(=O)(=O)Nc3ccc(C(C)C)cc3)cc2)co1,x,x,x,1.4%
COc1ccc(C2C=C(c3ccc(Cl)cc3)Nc3nc(-c4ccc(Cl)cc4)nn32)cc1 (stereo not drawn),x,-7.8%,-12.5%,5.62µM*
COc1ccc(-n2nnc3c(SC(C(C)=O)C(=O)N(C)C)ncnc32)cc1 (stereo not drawn),23.8µM*,7.08µM*,-10.5%,u
SMILES,PLK1 PBD inh,VDR inhibitor,GCN5L2 inh,ALOX12 inh
c1ccc(OCc2nnc3sc(-c4cccs4)nn23)cc1,5.32µM*,u,-23.6%,u
Cc1ccc(C(=O)CNc2ccc(Cl)cc2)cc1,-12.5%,35.5%,-17.9%,u
O=C(NNC(=O)C1CCCCC1)c1cc(F)cc(F)c1,x,x,x,13.2%
Cc1ccc(C(=O)CCN2CCCCCC2)cc1,x,x,x,2.6%
COc1ccc(NC(C)=O)cc1NC(=O)Cc1ccc(OC)c(OC)c1,x,x,x,-7.4%
CCCn1c2c(c(=O)n(C)c1=O)C(c1ccccc1C)C1=C(COC1=O)N2 (stereo not drawn),x,x,x,-15.5%
CC1(C)CC(=O)C2=C(C1)OC1=C(C(=O)CC(C)(C)C1)C2c1cc([N+](=O)[O-])cc([N+](=O)[O-])c1O,16.8µM*,u,0.0%,u
COc1ccc(C(C[N+](=O)[O-])c2c(C)[nH]n(-c3ccccc3)c2=O)cc1 (stereo not drawn),23.8µM*,u,1.2%,u
c1ccc(OCc2nn3c(-c4cccnc4)nnc3s2)cc1,-1.2%,-6.5%,-2.1%,-1.2%
